The experiment has as its target NCAPG2. The experiment can be described thus: pooled miR-30 sensor sort-seq; sequence = guide strand. As to conditions: shRNA.
TTGTCGTGGAGACTGTATCTGA: the sensor-assay potency score (higher = more potent) was -0.323.
For the sequence TAGAACTCTGTAGTTTTCGTTC, the sensor-assay potency score (higher = more potent) is -0.463.
On to TTAGTCTCCAGACTCCTCCTTA, for which the sensor-assay potency score (higher = more potent) worked out at 0.238.
The sequence TTGATGGTGAAAGTAACTCAGA displayed a sensor-assay potency score (higher = more potent) of -1.15.
Note: reference of the scale not given here.
